Assay results published in PubChem BioAssay (NCATS).
Inconclusive results are not listed. Where a call stands in place of a potency, no number is given. Values without a mark were called inactive. Active and inactive are the calls of the source. Calls come from the whole dose curve; as a rule, active = well fitted cell-killing curve with a large enough effect; inconclusive = small, poorly fitted or top-dose-only effect, or effect the other way; inactive = flat fitted curve, though single readings scatter.

Legend:
Tov-21-G = assay: Primary qHTS to identify gynecologic anti-cancer compounds using libraries of approved drugs and bioactive compounds (AID 1345084); settings: Gynecologic cancer cell panel viability, ATPlite luminescence, 48 h; series mostly up to 57.5 µM; note: nearly all actives have a fitted effect of over 55% in size
Procedure, shortened: (§1)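 Cytotoxicity screen measuring ATP content by luciferase luminescence. Each compound is applied at five concentrations for 48 h at 37 C with 5% CO2.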

Tov112D = assay: as above; settings: Gynecologic cancer cell panel viability, ATPlite luminescence, 48 h; series mostly up to 57.5 µM
Procedure, shortened: as §1
Potency is the fitted concentration of half-maximal effect.

Structure (SMILES): NC(=O)c1nc(Nc2ccccc2)sc1NC(=O)C1CCCCC1
- Potency (Tov-21-G): inactive
- Potency (Tov112D): inactive

Structure (SMILES): Cc1nc(NC(=O)N2CCC[C@H]2C(N)=O)sc1-c1ccnc(C(C)(C)C(F)(F)F)c1
- Potency (Tov-21-G): inactive
- Potency (Tov112D): inactive

Structure (SMILES): COc1ccccc1-c1ccc(-c2cn(C(=O)N3CCCCC3Cc3ccccc3)nn2)cc1 (configuration not stated)
- Potency (Tov-21-G): inactive
- Potency (Tov112D): inactive

Structure (SMILES): COc1ccc2cc3c(NC(=O)c4ccco4)nn(C)c3nc2c1
- Potency (Tov-21-G): inactive
- Potency (Tov112D): inactive

Structure (SMILES): C/C=C/C=C/C(=O)O[C@@H]1C=C2COC(=O)[C@]2(O)[C@@]2(C)CCCC(C)(C)[C@H]12
- Potency (Tov-21-G): inactive
- Potency (Tov112D): inactive

Structure (SMILES): COc1c(C)cc(NC(=O)c2nn(Cc3ccc(F)cc3)c3c2CN(C(=O)c2ccc[nH]2)C[C@]3(C)C(N)=O)cc1C
- activity change, negative = cytotoxicity (Tov-21-G): 11.9% [at 11.6 µM]
- activity change, negative = cytotoxicity (Tov112D): 9.54% [at 11.6 µM]

Structure (SMILES): Cc1ccc(N2CCN(CCC3NC(=O)c4ccccc43)CC2)cc1C (configuration not stated)
- Potency (Tov-21-G): inactive
- Potency (Tov112D): inactive

Structure (SMILES): CNC(=O)c1cc(Oc2ccc(NC(=O)c3cccc(C(F)(F)F)c3)cc2)ccn1
- Potency (Tov-21-G): inactive
- Potency (Tov112D): inactive

Structure (SMILES): C/C(=C/CO)CCC1C(C)CCC2C(C)(C)CCCC12C (configuration not stated)
- Potency (Tov-21-G): inactive
- Potency (Tov112D): inactive

Structure (SMILES): O=C(O)c1ccc(N2C(=O)/C(=C/c3ccc(-c4ccc([N+](=O)[O-])cc4)o3)C=C2c2ccccc2)cc1
- Potency (Tov-21-G): inactive
- Potency (Tov112D): inactive

Structure (SMILES): CC(C)c1c(O)ccc2c1CC[C@H]1C(C)(C)CCC[C@]21C
- Potency (Tov-21-G): inactive
- Potency (Tov112D): inactive

Structure (SMILES): C=C1CC2OC(=O)C(=C)C2C(OC(=O)/C(C)=C\C)CC2(C)OC1=CC2=O (configuration not stated)
- Potency (Tov-21-G): 11.2 µM (active)
- Potency (Tov112D): inactive

Structure (SMILES): O=C(NCCCN1CCC2(CC1)OCc1ccccc12)[C@H]1CCCN1Cc1ccccc1
- Potency (Tov-21-G): inactive
- Potency (Tov112D): inactive

Structure (SMILES): Cn1cc(-c2ccc(F)c(C(F)(F)F)c2)nc1C1CCN(c2ncnc3[nH]ncc23)CC1
- Potency (Tov-21-G): inactive
- Potency (Tov112D): inactive

Structure (SMILES): COc1ccc(S(=O)(=O)n2cnc3cc(C)c(C)cc32)cc1
- Potency (Tov-21-G): inactive
- Potency (Tov112D): inactive

Structure (SMILES): O=C(CNC(=O)c1cccc(C(F)(F)F)c1)N[C@@H]1CCN(Cc2ccc(Cl)cc2)C1
- Potency (Tov-21-G): inactive
- Potency (Tov112D): inactive

Structure (SMILES): CC(C)(C)[C@H](NC(=O)c1ccc(N)c(Cl)c1)C(=O)N1CCC[C@H]1C(=O)N[C@H](C#N)CC(=O)O
- Potency (Tov-21-G): inactive
- Potency (Tov112D): inactive

Structure (SMILES): COCCCNC(=O)c1ccc(Cn2c(=O)c3ccccc3n(Cc3ccc(C(C)C)cc3)c2=O)cc1
- Potency (Tov-21-G): inactive
- Potency (Tov112D): inactive

Structure (SMILES): CC(C)(F)CC(NC(c1ccc(-c2ccc(S(C)(=O)=O)cc2)cc1)C(F)(F)F)C(=O)NC1(C#N)CC1 (configuration not stated)
- Potency (Tov-21-G): inactive
- Potency (Tov112D): inactive

Structure (SMILES): CN1CCc2cc3c(cc2C(=O)Cc2cc4c(cc2C1)OCO4)OCO3
- Potency (Tov-21-G): inactive
- Potency (Tov112D): inactive

Structure (SMILES): COc1cc(/C=N\NC(=O)c2ccc3c(c2)OCO3)ccc1OCc1ccccc1
- Potency (Tov-21-G): inactive
- Potency (Tov112D): inactive

Structure (SMILES): Cc1onc(-c2ccccc2)c1C(=O)N1CCN(c2ccc([N+](=O)[O-])cc2Cl)CC1
- Potency (Tov-21-G): inactive
- Potency (Tov112D): inactive

Structure (SMILES): Cc1ccc(F)cc1S(=O)(=O)N[C@@H]1CCN(Cc2ccc(OC(C)C)cc2)C1
- Potency (Tov-21-G): inactive
- Potency (Tov112D): inactive

Structure (SMILES): COc1cccc(CN(C(=O)CC(C)(C)C)[C@H]2C[C@H](C(=O)N3CCNCC3)N(Cc3ccc4c(c3)OCO4)C2)c1
- Potency (Tov-21-G): inactive
- Potency (Tov112D): inactive

Structure (SMILES): CCNC1(C(N)=O)CCN(c2ncnc3c2nc(-c2ccccc2Cl)n3-c2ccc(Cl)cc2)CC1
- Potency (Tov-21-G): inactive
- Potency (Tov112D): inactive

Structure (SMILES): Nc1nc2c(cnn2CCCc2ccc(O)cc2)c2nc(-c3ccco3)nn12
- Potency (Tov-21-G): inactive
- Potency (Tov112D): inactive

Structure (SMILES): CC(NCCCc1cccc(C(F)(F)F)c1)c1cccc2ccccc12 (configuration not stated)
- Potency (Tov-21-G): inactive
- Potency (Tov112D): inactive

Structure (SMILES): CCCOc1ccc(CCc2nc3cc(-c4c(C)noc4C)ccc3n2CCN2CCOCC2)cc1
- Potency (Tov-21-G): inactive
- Potency (Tov112D): inactive

Structure (SMILES): COC(=O)c1ccc2c(c1)nc(NC(=O)c1ccccc1)n2CCCc1ccccc1
- Potency (Tov-21-G): inactive
- Potency (Tov112D): inactive

Structure (SMILES): CC(C)c1ccc(NC(=O)Cn2cnc3c2c(=O)n(C)c(=O)n3C)cc1
- Potency (Tov-21-G): inactive
- Potency (Tov112D): inactive

Structure (SMILES): N#Cc1ccc(Nc2nc(-c3ccc(O)cc3O)cs2)cc1C(F)(F)F
- Potency (Tov-21-G): 5.01 µM (active)
- Potency (Tov112D): 7.94 µM (active)

Structure (SMILES): C[C@@H](O[C@H]1OCCN(Cc2nn(P(=O)(O)O)c(=O)[nH]2)[C@H]1c1ccc(F)cc1)c1cc(C(F)(F)F)cc(C(F)(F)F)c1
- Potency (Tov-21-G): inactive
- Potency (Tov112D): inactive

Structure (SMILES): COc1cc(CCc2ccc(OCC=C(C)C)cc2)cc(OC)c1OC
- Potency (Tov-21-G): inactive
- Potency (Tov112D): inactive

Structure (SMILES): CC1(C)C2CCC(CO[C@@H]3O[C@H](CO[C@@H]4OC[C@](O)(CO)[C@H]4O)[C@@H](O)[C@H](O)[C@H]3O)C1C2 (some centres not stated)
- Potency (Tov-21-G): inactive
- Potency (Tov112D): inactive

Structure (SMILES): C/C=C(\C)C(=O)O[C@@H]1[C@@H](C)[C@]2(O)[C@@H]3C=C(C)C(=O)[C@H]3CC(CO)=C[C@H]2C2C(C)(C)[C@@]21OC(=O)C(C)CC (some centres not stated)
- Potency (Tov-21-G): inactive
- Potency (Tov112D): inactive

Structure (SMILES): CCN1C(C)(C)CC(Oc2ccc(C(=O)Nc3ccc(NC(=O)Nc4cc(C(C)(C)C)on4)cc3)nc2)CC1(C)C
- Potency (Tov-21-G): inactive
- Potency (Tov112D): inactive

Structure (SMILES): COC(CCc1ccc(O)cc1)CC(=O)CCc1ccc(O)cc1 (configuration not stated)
- Potency (Tov-21-G): inactive
- Potency (Tov112D): inactive

Structure (SMILES): O=C(NCc1cccs1)c1cc2nc(-c3ccco3)cc(C(F)(F)Cl)n2n1
- Potency (Tov-21-G): inactive
- Potency (Tov112D): inactive

Structure (SMILES): COc1ccc(-c2cnc3c(-c4cccc5ncccc45)cnn3c2)cc1
- Potency (Tov-21-G): inactive
- Potency (Tov112D): inactive

Structure (SMILES): COc1ccc(C2(N(C)C(=O)c3ccc(NC(=O)c4ccco4)cc3)CCOCC2)cc1
- Potency (Tov-21-G): inactive
- Potency (Tov112D): inactive

Structure (SMILES): CC(C)=CCCC1(C)C2CCC1(C)C(O)C2 (configuration not stated)
- Potency (Tov-21-G): inactive
- Potency (Tov112D): inactive

Structure (SMILES): CCCCCc1ccc(/C=C/C(=O)Nc2cc(Cl)ccc2C(=O)O)cc1
- Potency (Tov-21-G): inactive
- Potency (Tov112D): inactive

Structure (SMILES): CN(C)C(CCOc1cccc2ccccc12)c1ccccc1 (configuration not stated)
- Potency (Tov-21-G): inactive
- Potency (Tov112D): inactive

Structure (SMILES): C[C@@H](c1ccc2nccn2c1)n1nnc2ncc(-c3cnn(C)c3)nc21
- Potency (Tov-21-G): inactive
- Potency (Tov112D): inactive

Structure (SMILES): Cn1c(CO)c(-c2ccccc2)c2cc([N+](=O)[O-])ccc21
- Potency (Tov-21-G): inactive
- Potency (Tov112D): inactive

Structure (SMILES): CC(C)(O)C1Cc2c(ccc(C(=O)CCc3ccccc3)c2O)O1 (configuration not stated)
- Potency (Tov-21-G): 12.6 µM (active)
- Potency (Tov112D): 10 µM (active)
